# Experimental data taken from PubChem BioAssay AID540308 (The Scripps Research Institute Molecular Screening Center, 2011).
# About 3,500 (0.97%) of roughly 360,000 compounds were called active.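 Rule for the calls: active = activation above a per-plate cutoff, the mean activation of sample wells on that plate plus 3 SD (cut at about 8% in these data); inactive = the rest.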 The sample as a whole holds a higher share of actives than the screen did.
# Target: Melanocortin receptor 4 (Homo sapiens) (UniProt P32245)
# Sequence (P32245 whole entry, looked up): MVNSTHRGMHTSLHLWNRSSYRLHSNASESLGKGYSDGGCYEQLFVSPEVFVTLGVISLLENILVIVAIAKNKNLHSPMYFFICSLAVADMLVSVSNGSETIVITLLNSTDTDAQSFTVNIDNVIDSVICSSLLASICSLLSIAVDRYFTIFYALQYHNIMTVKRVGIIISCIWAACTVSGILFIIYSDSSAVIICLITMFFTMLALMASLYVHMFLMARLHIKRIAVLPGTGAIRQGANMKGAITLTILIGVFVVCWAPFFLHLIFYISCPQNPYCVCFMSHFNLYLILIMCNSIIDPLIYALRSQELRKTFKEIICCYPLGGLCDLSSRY
# Experiment: activators of MC4R beta-arrestin recruitment – cell-based, luminescence, agonist arm of biased-ligand search, primary screen (AID 540308)
# Conditions: U2OS MC4R beta-arrestin complementation, at 8.9 µM, stronger effect = higher value, percent of melanotan II response, DMSO zero
row,Compound,activation
1,OC[C@@H]1CN(C2CCCC2)C[C@H](n2cnc3c(NC4CCC4)ncnc32)O1,-0.37% (inactive)
2,CCN(CC)CCN(C(=O)c1ccc2c(c1)CCCC2)c1nc2c(OC)cccc2s1,5.13% (inactive)
3,Cc1nc2c(OCc3ccc(Cl)cc3)cccn2c1N(C)Cc1cccs1,-2.75% (inactive)
4,CCCCCC(O)c1cccc(OCc2ccc3ccccc3n2)c1 (stereo unspecified),8.01% (inactive)
5,CCc1nc2c(OCCOc3ccccc3)cccn2c1N(C=O)Cc1ccc(OC)cc1,-1.25% (inactive)
6,CCc1nc2c(OCCOc3ccccc3)cccn2c1N(C)C(=O)c1ccc(OC)cc1,-0.76% (inactive)
7,COc1cc(NC(=O)c2ccccc2)c(OC)cc1NC(=O)Cc1ccccc1,-1.99% (inactive)
8,CCOc1ccc(CNC(=O)C2CCCN(c3nnc(C)c4c(C)n(-c5ccccc5)nc34)C2)cc1 (stereo unspecified),5.34% (inactive)
9,COC(=O)c1ccc(OCC(=O)NC(C)(C)C)cc1,-0.44% (inactive)
10,CCCC(=O)N1CCC1(C)C(=O)Nc1ccc(-n2cncn2)cc1 (stereo unspecified),0.24% (inactive)
11,COC(=O)c1nc2n(n1)C(c1ccc([N+](=O)[O-])cc1)C(C(=O)Nc1ccc(Cl)cc1)=C(C)N2 (stereo unspecified),9.62% (active)
12,COc1cccc(Cn2cc(/C=N/NC(=O)c3cc(O)cc(O)c3)c3ccccc32)c1,-2.32% (inactive)
13,CC(=O)NC(c1cccc(F)c1)c1nc(-c2cccc(F)c2)cs1 (stereo unspecified),0.2% (inactive)
14,CCCNC(=O)C1(C)CCN(C(=O)c2cc(F)ccc2C)C1 (stereo unspecified),-0.94% (inactive)
15,Cc1c(C(=O)NCC2CC2)sc(=O)n1Cc1cccc(F)c1,1.11% (inactive)
16,Cc1ccc(OCC(=O)Nc2ccc(NC(=O)c3cccs3)cc2)c(C)c1,2.63% (inactive)
17,CC1(C(=O)NS(=O)(=O)c2ccc(Cl)cc2)CCN1C(=O)CC1CCCC1 (stereo unspecified),1.72% (inactive)
18,CCCNC(=O)C1(C)CCCN(Cc2cccc(C(F)(F)F)c2)C1 (stereo unspecified),0.13% (inactive)
19,Cc1ccccc1NC(=O)c1ccc(COc2ccc3c(C)cc(=O)oc3c2)cc1,19.5% (active)
20,NC(=O)Nc1ccc(C(=O)OCC(=O)NC2CCCc3ccccc32)cc1 (stereo unspecified),-2.32% (inactive)
21,Brc1ccc(-c2csc(N/N=C/c3cccnc3)n2)cc1,11.6% (active)
22,O=C(CCc1ccccc1Cl)Nc1ccc(S(=O)(=O)Nc2nccs2)cc1,-1.67% (inactive)
23,O=C(Nc1cccc2ncccc12)c1ccc(-c2ccc(Cl)cc2Cl)o1,20.2% (active)

row,Compound,activation
1,COc1ccc(NC(=O)/C(C#N)=C\c2cc(OC)c(OCc3ccc(C(=O)O)cc3)cc2Br)cc1,-1.04% (inactive)
2,CCCC/C=C/c1cccc2nncn12,0.76% (inactive)
3,CCCNC(=O)c1cc(C2CCCCN2C(=O)OC)on1 (stereo unspecified),-0.19% (inactive)
4,CCc1nc2c(OCc3ccc(C(=O)OC)cc3)cccn2c1N(C)C(=O)C(C)C,1.62% (inactive)
5,CCN(c1ccccc1)S(=O)(=O)c1ccc(C(=O)Nc2nccs2)cc1,8.9% (active)
6,CC(=O)Oc1ccc(NC(=O)CCC2CCCCC2)c(C(=O)O)c1,0.62% (inactive)
7,CCN(CC)S(=O)(=O)c1ccc(C)c(NC(=O)COc2ccc(Br)cc2Cl)c1,13.4% (active)
8,CCn1c(CNC(=O)c2ccco2)nnc1SCC(=O)Nc1cccc(F)c1,2.05% (inactive)
9,COc1ccc(C(NC(=O)C2CCN(CCCc3ccccc3)CC2)c2cccs2)cc1 (stereo unspecified),0.65% (inactive)
10,CCNC(=O)C1(C)CCCN(C(=O)c2c(C)noc2C)C1 (stereo unspecified),0.77% (inactive)
11,Cc1ccc(NC(=O)CCNS(=O)(=O)c2ccc3c(c2)oc(=O)n3C)cc1C,-0.21% (inactive)
12,N#Cc1cccc(NC(=O)c2cc(C3CCCCN3C(=O)CCc3ccccc3)on2)c1 (stereo unspecified),-1.43% (inactive)
13,Cc1ccnc(N2C(=O)c3ccc([N+](=O)[O-])cc3C2=O)c1,-1.22% (inactive)
14,C#CCNC(=O)[C@H](Cc1ccc(C(=O)c2ccccc2)cc1)NC(=O)OC(C)(C)C,-0.75% (inactive)
15,Cc1ccc(NS(=O)(=O)c2cc3c(cc2Br)NC(=O)CO3)cc1C,1.67% (inactive)
16,c1cc(-c2ccc3[nH]ccc3c2)n2ccnc2c1,-0.92% (inactive)
17,COc1cc(F)ccc1-c1cc(C(=O)NCC2CCCCC2)[nH]n1,1.24% (inactive)
18,Cc1ccc(C(=O)Nc2sc(Cc3ccc4c(c3)OCO4)c(C)c2C(N)=O)cc1,0.85% (inactive)
19,COc1cccc(-c2cc3nc(NCCOc4ccccc4Cl)n(C)c(=O)c3s2)c1,2.56% (inactive)
20,Cn1c(SCC(=O)Nc2cccc(NC(=O)c3cccs3)c2)nnc1-c1ccncc1,0.46% (inactive)
21,COc1ccc(NC(=O)CCCC2CCCCC2)c(OC)c1,-1.23% (inactive)
22,CC(=O)Nc1cc(-c2ccccc2N(C)C)cn2c(-c3ccc(F)c(Cl)c3)cnc12,25.4% (active)
23,O=C(c1cc2cc(F)ccc2[nH]1)N1CCN(c2ccc(F)cc2)CC1,9.41% (active)

row,Compound,activation
1,COc1ccc(C(=O)OCC(=O)NCCCc2ccccc2)cc1OC,1.24% (inactive)
2,CCCCc1ccc(S(=O)(=O)NC(=O)C2(C)CCN2C(=O)c2ccccc2)cc1 (stereo unspecified),0.97% (inactive)
3,CCS(=O)(=O)Nc1cccc(-c2cc(-c3ccccc3)c3cc(C)ccc3n2)c1,8.87% (active)
4,Cc1c(C(=O)NCc2ccc(C#N)cc2)sc(=O)n1Cc1ccc(C(=O)N(C)C)cc1,1.47% (inactive)
5,Cc1cccc(CNC(=O)c2sc(=O)n(Cc3ccccc3C)c2C)c1,0.16% (inactive)
6,OC(c1cc(Cl)cc(Cl)c1)c1ncc(-c2ccccc2C(F)(F)F)[nH]1 (stereo unspecified),-0.63% (inactive)
7,Oc1cccc2cc(-c3ccncc3)cnc12,-1.87% (inactive)
8,OC(c1ccc(Cl)cc1)c1ncc(-c2ccc(Cl)cc2)[nH]1 (stereo unspecified),1.64% (inactive)
9,CC1(C(=O)NCc2cccc3ccccc23)CCN1Cc1ccc(-c2ccccc2)o1 (stereo unspecified),-1.17% (inactive)
10,OC[C@@H]1CN(Cc2ccc(F)cc2)C[C@H](n2cnc3c(NC4CCCC4)ncnc32)O1,-2.29% (inactive)
11,COc1ccccc1CC1(C)C(=O)Nc2ccc(OC(F)(F)F)cc21 (stereo unspecified),4.13% (inactive)
12,COc1ccc(S(=O)(=O)N2CCCCC2c2cc(C(=O)NCc3ccc(F)cc3)no2)cc1 (stereo unspecified),-0.38% (inactive)
13,O=C(OCc1cn(-c2ccc(Cl)c(Cl)c2)nn1)c1ccccc1Cl,16.5% (active)
14,Cc1ccc(C(=O)Cn2cc([N+](=O)[O-])nc2C)cc1,-1.74% (inactive)
15,CC1(C(=O)NS(=O)(=O)c2ccccc2Cl)CCN1C(=O)c1cccc(F)c1 (stereo unspecified),-0.15% (inactive)
16,Cc1ccc(/C=C(\C#N)C(=O)Nc2cccc3ncccc23)o1,0.31% (inactive)
17,CC(C)c1ccc2c(c1)c(SC(C)(C)C)c(CC(C)(C)C(=O)O)n2Cc1ccc(Cl)cc1,15.9% (active)
18,COc1ccc(C(C)C)cc1-c1ccc2nncn2c1,0.08% (inactive)
19,Cc1ccc([C@H]2C[C@H](O)[C@@H](n3cc(COC(=O)c4ccccc4)nn3)CN2CC2CCCCC2)cc1,1.06% (inactive)
20,COc1ccc(OCC(=O)NNC(=O)C2CCC2)cc1,-1.99% (inactive)
21,CC(C)Oc1ccc(CN2CCC2(C)C(=O)NCc2ccc(C(F)(F)F)cc2)cc1 (stereo unspecified),0.02% (inactive)
22,OC[C@@H]1CN(Cc2ccc(Cl)cc2)C[C@H](n2cnc3c(NCc4ccncc4)ncnc32)O1,0.2% (inactive)
23,COc1ccc(CC(N)c2csc(NC(=O)Nc3ccc(C(C)C)cc3)n2)cc1 (stereo unspecified),4.05% (inactive)

row,Compound,activation
1,COc1cccc(NC(=O)CN(C)C(C)C(=O)Nc2ccc(C#N)cc2)c1 (stereo unspecified),-2.21% (inactive)
2,CCOC(=O)c1c(NC(=O)CNC2CCCc3ccccc32)sc(C(N)=O)c1C (stereo unspecified),8.65% (active)
3,Cc1nc(C(F)(F)F)ccc1C(=O)N1CCC1(C)C(=O)NS(=O)(=O)c1ccc(F)cc1F (stereo unspecified),1.24% (inactive)
4,CNc1cc(-c2c(OC)cccc2OC)ncn1,0.41% (inactive)
5,CCOC(=O)c1c(C)oc2cc(Sc3ccccc3)c(O)c(O)c12,2.95% (inactive)
6,COc1cccc2sc(N(CCCN(C)C)C(=O)C(c3ccccc3)c3ccccc3)nc12,11.3% (active)
7,CCN1CCN(CCNC(=O)c2ccc(/C=C3/Sc4ccccc4N(Cc4cccc(C)c4)C3=O)cc2)CC1,13.8% (active)
8,Cc1ccccc1S(=O)(=O)NC(=O)C1(C)CCN1C(=O)Cc1ccc(Cl)cc1Cl (stereo unspecified),-1.27% (inactive)
9,CC1(C)CN(Cc2cccnc2)C(=O)[C@H]1CC(=O)Nc1ccc(Br)cc1,-2.67% (inactive)
10,CC1CCN(C(=S)c2ccc(-c3ccc(Cl)cc3Cl)o2)CC1,2.82% (inactive)
11,CCCc1ccc(C(O)c2ncc(-c3cccc(OC)c3)[nH]2)cc1 (stereo unspecified),-1.27% (inactive)
12,Cc1ccc2nc(-c3ccncc3)cc(C(=O)Nc3ccc(OC(F)F)cc3)c2c1,13.6% (active)
13,CCOC(=O)C1CCCN(C(=O)c2cc(-c3cccs3)oc2C)CC1 (stereo unspecified),1.53% (inactive)
14,CCN(CC(=O)Nc1c(F)cccc1F)C(=O)c1ccc(S(=O)(=O)N2CCCCC2)cc1,-2.71% (inactive)
15,Cc1nn(C)c(C(=O)NNC(=S)NC2CCCCC2)c1Cl,-2.05% (inactive)
16,O=C(CCl)N(Cc1cccc([N+](=O)[O-])c1)c1cccc(Cl)c1,20.4% (active)
17,Clc1ccc(Nc2ncnc3c2nnn3Cc2ccccc2)cc1,19.9% (active)
18,O=C(Cn1nnc(-c2ccccc2)n1)N/N=C/c1ccc(-c2ccc(Cl)cc2)o1,9.43% (active)
19,COCCNc1nnc(SCC(=O)NNC(=O)c2ccco2)s1,-0.17% (inactive)
20,COc1ccc(NC(=O)c2sc(=O)n(Cc3ccc(S(=O)(=O)N(C)C)cc3)c2C)cc1,-1.44% (inactive)
21,CCN(CCN(C)C)C(=O)c1ccc2nc(C)c(N(C)C(=O)CCc3ccccc3)n2c1,0.87% (inactive)
22,COc1ccc(-c2cc(NC=O)c3ncc(-c4cccc(C(=O)N(C)C)c4)n3c2)c(OC)c1,5.89% (inactive)
